A short description of assay [1]: Wnt pathway potentiators raising nuclear beta-catenin – imaging, WNT3A-conditioned medium, mouse C2C12, NPC library, primary screen (AID 1117326; in the data active = nuclear beta-catenin stimulation mostly above about 4.2%, no sharp cut-off; inactive = mostly below about 10%; note: reference of the scale not given here). The note with it: stronger effect = higher value.
Assay [2] is described as follows: stimulators of insulin release from INS-1E, primary screen, cell-based, 5 mM glucose, NPC library (AID 1117329;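 active = compound raises insulin release from rat beta cells at 5 mM glucose, no numeric limit stated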; note: reference of the scale not given here). The conditions noted are these: rat INS-1E insulin secretion, at 10 µM, stronger effect = higher value.
The nature of assay [3]: growth inhibition of GSK3B-pretreated HCT116 cells – cell-based, CellTiter-Glo, 0.2 to 20 µM (AID 1117336). The conditions noted are these: HCT116 viability after GSK3B inhibitor, at 20 µM, stronger effect = higher value. In general terms: In ATP-based viability assays light output follows the ATP content of the culture.
Assay [4] can be described thus: inhibition of endothelial tube formation, primary screen, imaging, VEGF stimulated, CD31 staining, tube area, NPC library (AID 1117340;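 active = compound that reduces growth-factor-driven endothelial tube area in a mixed cell culture, no cutoff stated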). The conditions noted are these: VEGF-stimulated ADSC/ECFC co-culture, at 10 µM, stronger effect = higher value.
Assay [5] in a line: GLP1 release stimulators, primary, NCI-H716, NPC library (AID 1117341;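 active = compound raises GLP1 secretion from the human gut endocrine cells, with no numeric limit stated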; note: reference of the scale not given here). The conditions noted are these: NCI-H716 cells, at 10 µM, stronger effect = higher value.
The nature of assay [6]: HCT116 colon cancer cell growth inhibition, primary screen, CellTiter-Glo luminescence, NPC library (AID 1117342;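 active = compounds that lower survival of HCT116 colon cancer cells in the luminescence readout, no numeric limit stated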). The note with it: at 20 µM (top of the series).
The nature of assay [7]: reduced SW480 viability measured with CellTiter-Glo, NPC library, primary (AID 1117343;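 active = compounds that lower viability of the colon cancer cells in the luminescence readout, with no numeric limit stated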). The note with it: CellTiter-Glo luminescence; at 20 µM (top of the series).
Assay [8] is described as follows: NPC library primary testing for decreased DLD-1 cell viability via CellTiter-Glo (AID 1117346;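 active = compounds that lower survival of DLD-1 colon cancer cells in the luminescence readout, no cutoff given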). The conditions noted are these: DLD-1 viability, CellTiter-Glo luminescence; at 20 µM (top of the series).

Calls of active or inactive are those of the source.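 Rule for the calls, unless noted: active = compounds lowering colon cancer cell viability after pretreatment blocking the GSK3B kinase; inactive = the rest.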

Regarding `O=C(c1ccccc1)C(O)c1ccccc1` (stereo unspecified), the nuclear beta-catenin stimulation was 0.5% (inactive) in assay [1] (at 10 µM) and 0.8% in assay [1] (stimulation, at 2 µM). In addition, the insulin secretion stimulation in assay [2] is -1.6% (inactive). Besides, the viability decrease in assay [3] is -1.05% (inactive). The tube area decrease in assay [4] was -9.2% (inactive). Further, the GLP1 secretion stimulation in assay [5] was -0.3% (inactive). For the same compound, the inhibition of viability in assay [6] is 2.8% (inactive). The viability decrease (inhibition) in assay [7] is 9.2% (inactive); in assay [8], 6.95% (inactive).
Turning to `CC(=O)N1CCN(c2ccc(O)cc2)CC1`, the nuclear beta-catenin stimulation in assay [1] (at 10 µM) was 1.7% (inactive); in assay [1] (stimulation, at 2 µM) it was -1.5%. Also, the insulin secretion stimulation in assay [2] is -0.1% (inactive). Also, the viability decrease in assay [3] is 73.5% (active). Also, in assay [4], the tube area decrease is -25.3% (inactive). Also, the GLP1 secretion stimulation in assay [5] is 3.8% (inactive). Also, the inhibition of viability in assay [6] was 38.5% (inactive). For the same compound, the viability decrease (inhibition) in assay [7] is 101% (active); in assay [8], 34.4% (inactive).
`COc1ccc2c(c1)CCCC2=O`: the nuclear beta-catenin stimulation in assay [1] (at 10 µM) was 1.5% (inactive); in assay [1] (stimulation, at 2 µM) it was -0.1%. Also, the insulin secretion stimulation in assay [2] was 1.3% (inactive). Also, the viability decrease in assay [3] is 5.2% (inactive). Further, the tube area decrease in assay [4] was 13.5% (inactive). Further, the GLP1 secretion stimulation in assay [5] is 0.1% (inactive). For the same compound, in assay [6], the inhibition of viability is 8.5% (inactive). Moreover, the viability decrease (inhibition) in assay [7] was -3.8% (inactive); in assay [8], -12% (inactive).
Regarding `N=C(N)c1ccc(OCCCOc2ccc(C(=N)N)cc2)cc1`, the nuclear beta-catenin stimulation is -2.3% (inactive) in assay [1] (at 10 µM) and -0.9% in assay [1] (stimulation, at 2 µM). The insulin secretion stimulation in assay [2] was 2.7% (inactive). The viability decrease in assay [3] was -29.9% (inactive). In addition, in assay [4], the tube area decrease is -17.1% (inactive). Also, the GLP1 secretion stimulation in assay [5] was -1.7% (inactive). For the same compound, in assay [6], the inhibition of viability is 7.1% (inactive). In addition, the viability decrease (inhibition) was 9.5% (inactive) in assay [7] and -2.6% (inactive) in assay [8].
As for `CCCCCCCCCCCCCCNCCO`, the nuclear beta-catenin stimulation in assay [1] (at 10 µM) was 10.8% (inactive); in assay [1] (stimulation, at 2 µM), 10.6%. Besides, the insulin secretion stimulation in assay [2] was -1.5% (inactive). In addition, in assay [3], the viability decrease is 62.8% (active). Moreover, in assay [4], the tube area decrease was 103% (active). Also, the GLP1 secretion stimulation in assay [5] was 34.8% (active). Moreover, the inhibition of viability in assay [6] was 32.6% (inactive). Besides, the values for the viability decrease (inhibition) in assay [7] and in assay [8] were 121% (active) and 103% (active), respectively.
As to `c1ccc(OCc2ccc(CCCN3CCOCC3)cc2)cc1`, the nuclear beta-catenin stimulation in assay [1] (at 10 µM) is -1% (inactive); in assay [1] (stimulation, at 2 µM), 0.3%. Also, the insulin secretion stimulation in assay [2] was 4.5% (inactive). Also, in assay [3], the viability decrease was 32.1% (inactive). In assay [4], the tube area decrease is 14% (inactive). For the same compound, in assay [5], the GLP1 secretion stimulation was -0.1% (inactive). The inhibition of viability in assay [6] is 54.5% (active). Further, the viability decrease (inhibition) in assay [7] was 34.7% (active); in assay [8], 19.4% (inactive).
As to `O=C(O)c1cn(C2CC2)c2cc(Cl)c(F)cc2c1=O`, the nuclear beta-catenin stimulation was 0% (inactive) in assay [1] (at 10 µM) and -1.8% in assay [1] (stimulation, at 2 µM). Besides, the insulin secretion stimulation in assay [2] is 2.05% (inactive). For the same compound, the viability decrease in assay [3] is 55.5% (active). Besides, the tube area decrease in assay [4] was -14.6% (inactive). Also, the GLP1 secretion stimulation in assay [5] is -3.9% (inactive). The inhibition of viability in assay [6] was 42.5% (inactive). Further, the viability decrease (inhibition) in assay [7] and in assay [8] was -3.8% (inactive) throughout.
With `O=C(O)c1ccccn1`, the nuclear beta-catenin stimulation is 1.7% (inactive) in assay [1] (at 10 µM) and 0.9% in assay [1] (stimulation, at 2 µM). Moreover, the insulin secretion stimulation in assay [2] is -0.2% (inactive). Further, the viability decrease in assay [3] is 31.1% (inactive). In addition, the tube area decrease in assay [4] was -6.5% (inactive). For the same compound, the GLP1 secretion stimulation in assay [5] is 1.3% (inactive). The inhibition of viability in assay [6] was -1.6% (inactive). In addition, the viability decrease (inhibition) in assay [7] is 10.7% (inactive); in assay [8] it was 22% (inactive).
On to `NC[C@H]1O[C@H](O[C@@H]2[C@@H](O)[C@@H](O[C@H]3O[C@H](CO)[C@@H](O)[C@H](N)[C@@H]3O)[C@H](N)C[C@@H]2N)[C@H](O)[C@@H](O)[C@H]1O`, for which the nuclear beta-catenin stimulation was -1.2% (inactive) in assay [1] (at 10 µM) and -0.6% in assay [1] (stimulation, at 2 µM). For the same compound, the insulin secretion stimulation in assay [2] was -0.8% (inactive). The viability decrease in assay [3] was -36.2% (inactive). In addition, the tube area decrease in assay [4] was -10.7% (inactive). In addition, the GLP1 secretion stimulation in assay [5] was -0.1% (inactive). The inhibition of viability in assay [6] was -13.3% (inactive). Further, the viability decrease (inhibition) is -2.1% (inactive) in assay [7] and -23.8% (inactive) in assay [8].
Turning to `O=C1CC2(CCCC2)CC(=O)N1`, the nuclear beta-catenin stimulation in assay [1] (at 10 µM) is -0.8% (inactive); in assay [1] (stimulation, at 2 µM), -1.2%. Further, in assay [2], the insulin secretion stimulation is 0.4% (inactive). Moreover, the viability decrease in assay [3] is -4% (inactive). Moreover, the tube area decrease in assay [4] was -10.3% (inactive). The GLP1 secretion stimulation in assay [5] was -1.6% (inactive). Also, the inhibition of viability in assay [6] was 7.1% (inactive). Further, the viability decrease (inhibition) in assay [7] was 2.5% (inactive); in assay [8] it was -2.4% (inactive).
Consider `CN1CCN(C(=O)C2CCCCC2)CC1`, for which the nuclear beta-catenin stimulation in assay [1] (at 10 µM) is 0% (inactive); in assay [1] (stimulation, at 2 µM), -0.3%. Besides, the insulin secretion stimulation in assay [2] is 4.2% (inactive). In addition, the viability decrease in assay [3] is -2.7% (inactive). Moreover, the tube area decrease in assay [4] was -5.2% (inactive). The GLP1 secretion stimulation in assay [5] was 5.1% (inactive). Besides, in assay [6], the inhibition of viability was 12% (inactive). For the same compound, the figures for the viability decrease (inhibition) in assay [7] and in assay [8] were 28.1% (inactive) and 11.9% (inactive), respectively.
For `CCCCC(C)(O)CC=C[C@H]1[C@H](O)CC(=O)[C@H]1CCCCCCC(=O)OC` (stereo partly specified), the nuclear beta-catenin stimulation in assay [1] (at 10 µM) is -0.9% (inactive); in assay [1] (stimulation, at 2 µM), 2.4%. Besides, in assay [2], the insulin secretion stimulation was 0.9% (inactive). Further, the viability decrease in assay [3] is -0.5% (inactive). Moreover, the tube area decrease in assay [4] is -9.4% (inactive). Also, the GLP1 secretion stimulation in assay [5] is -1.9% (inactive). In assay [6], the inhibition of viability was -12.9% (inactive). The figures for the viability decrease (inhibition) in assay [7] and in assay [8] were -17.2% (inactive) and 66.4% (active), respectively.
On to `O=C1Nc2cc(Cl)ccc2Oc2ccccc21`, for which the nuclear beta-catenin stimulation in assay [1] (at 10 µM) was 0% (inactive); in assay [1] (stimulation, at 2 µM), -0.5%. Moreover, the insulin secretion stimulation in assay [2] was -0.2% (inactive). Besides, the viability decrease in assay [3] was 55.1% (active). Besides, the tube area decrease in assay [4] was 17.8% (inactive). The GLP1 secretion stimulation in assay [5] was -0.4% (inactive). Further, in assay [6], the inhibition of viability was 10.7% (inactive). Also, the viability decrease (inhibition) in assay [7] was -6.3% (inactive); in assay [8] it was -57.3% (inactive).
Take `CC(C)[N+](C)(C)CC(O)COc1cccc2ccccc12` (stereo unspecified): the nuclear beta-catenin stimulation is -2.3% (inactive) in assay [1] (at 10 µM) and -0.7% in assay [1] (stimulation, at 2 µM). Further, in assay [2], the insulin secretion stimulation was 2.4% (inactive). Besides, the viability decrease in assay [3] was 7.2% (inactive). In addition, the tube area decrease in assay [4] was -21% (inactive). Further, the GLP1 secretion stimulation in assay [5] is 3% (inactive). Also, in assay [6], the inhibition of viability was 34.1% (inactive). Besides, the viability decrease (inhibition) is -0.7% (inactive) in assay [7] and 5.7% (inactive) in assay [8].

The record behind these values is PubChem BioAssay.
